Pf growth 96h: Primary qHTS for delayed death inhibitors of the malarial parasite plastid, 96 hour incubation. P. falciparum luciferase reporter growth, 96 h. Potency, µM (series often up to 28.7 µM), for inactives: at the top dose activity change, negative = inhibition, usual class: inhibitors. hit rate 6.9% among 320,000. AID 504834, 2011; also: potency is read from the fitted curve at half-maximal effect
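Parasite growth measured via integrated firefly luciferase reporter in P. falciparum. Infected erythrocytes at 2% hematocrit, 0.05% parasitemia final were treated 96 hours at 37 C under 5% CO2, and luminescence was read.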
Sm TGR block: qHTS Assay for the Inhibitors of Schistosoma Mansoni Peroxiredoxins; Schistosoma mansoni thioredoxin glutathione reductase (TGR), Q962Y6; purified TGR, DTNB reduction, TNB absorbance 405 nm; Potency, µM (series often up to 114 µM), inactives show top-dose activity change, negative = inhibition, hits mostly inhibitors; hit rate 3% among 360,000; AID 485364, 2010; also: potency is read from the fitted curve at half-maximal effect; nearly all actives have a fitted effect of over 60% in size
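Kinetic colorimetric format: TGR-catalysed, NADPH-driven DTNB reduction monitored via TNB absorbance. Enzyme dispensed at 20 nM; compound exposure 15 min at room temperature before reaction start.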
Giardia FBPA inh: qHTS Assay for Inhibitors of Fructose-1,6-bisphosphate Aldolase from Giardia Lamblia; AID 2451, 2010; hit rate 0.71% among 290,000; Potency, µM (doses to about 59.6 µM), inactives show top-dose activity, negative = inhibition, most hits filed as inhibitors; purified Giardia FBPA; also: potency is read from the fitted curve at half-maximal effect; nearly all actives have a fitted effect of over 55% in size
Target sequence (A8B2U2 whole entry, looked up): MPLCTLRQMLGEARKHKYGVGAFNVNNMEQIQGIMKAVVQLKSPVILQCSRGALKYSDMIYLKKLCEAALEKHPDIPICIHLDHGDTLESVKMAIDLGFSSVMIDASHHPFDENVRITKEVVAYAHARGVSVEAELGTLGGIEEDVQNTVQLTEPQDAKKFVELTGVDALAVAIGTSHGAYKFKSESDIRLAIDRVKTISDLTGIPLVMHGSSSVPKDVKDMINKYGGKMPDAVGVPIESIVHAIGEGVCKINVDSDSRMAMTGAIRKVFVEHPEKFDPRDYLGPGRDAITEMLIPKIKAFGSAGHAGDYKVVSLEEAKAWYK
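40 nM FBPA preincubated 10 min at RT with compound (up to 57.5 uM final), then substrate plus GAPDH/TPI/NAD/arsenate coupling and diaphorase/resazurin added. Fluorescence read after 20 min at RT, 525/598 nm.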
Pf growth 48h: Primary qHTS for delayed death inhibitors of the malarial parasite plastid, 48 hour incubation; AID 504832, 2011; hit rate 5.9% among 310,000; Potency, µM (highest dose often 28.7 µM), without a hit: at the highest dose activity change, negative = inhibition, hits mostly inhibitors; P. falciparum luciferase growth in erythrocytes, 48 h; also: potency is read from the fitted curve at half-maximal effect
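Luminescence readout; reporter = integrated firefly luciferase in P. falciparum. RBC culture at 2% hematocrit, 0.1% parasitemia final, 37 C/5% CO2; decreased signal taken as growth inhibition.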
HCMV antiviral: qHTS Assay for inhibitors of the human cytomegalovirus (HCMV); HFF cells, HCMV-luciferase reporter, 72 h; hits give low values; hit rate 4.5% among 410,000; activity change, negative = inhibition, % at 57.5 µM; in the data active = activity change below about -60%; inconclusive = no clear call, values can overlap the other calls; inactive = above about -39%
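Screen run at 2 compound doses on HFFs infected with reporter HCMV, MOI 1 PFU/cell. Luciferase activity from cell lysates at 72 h post infection gave inhibition relative to buffer-only and Salinomycin wells.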
Starred values were filed as active, the others as inactive; ? = inconclusive; / = no result shown; + = active, no number; [ ] = dose if it differs, or a comment. Shown are actives, neighbours in structure and some others; about 14% of the full set was active somewhere. Unless noted, calls follow the shape of the dose curve; as a rule, active = well fitted curve in the direction sought with a large enough effect; inconclusive = small, poorly fitted or top-dose-only effect, or another doubt; inactive = no such curve, though single readings can be large; an effect the other way counts as inactive or inconclusive. % is scaled to controls: 0 for no effect and ±100 for the full control effect.

SMILES | Pf growth 96h | Sm TGR block | Giardia FBPA inh | Pf growth 48h | HCMV antiviral
COc1ccc2c(c1)CC(N1CCN(C)CC1)c1cc(OC)ccc1S2 (centres undefined) | / | / | / | / | -64*
COc1cc(/C=C/C(=O)OCC(=O)NCCN2C(=O)CSC2=O)ccc1OCC#N | 10µM* | -6% | / | ? | -31
CCn1c(C(=O)N2CCC(C(=O)N3CCN(c4cc(C)ccc4C)CC3)CC2)cc2sccc21 | / | -3% | / | / | -30
CC1CN(c2ccnc3cc(Cl)ccc23)CC(C)O1 (centres undefined) | ? | 11% | -4% | ? | 5
Cc1ccc(NC(=O)CN(C)C(=O)c2cc(S(=O)(=O)N(C)C)ccc2N2CCCC2)cc1 | ? | 0% | / | -12% | -27
COC(=O)c1cc(=O)n(CCc2ccc(OC)cc2)c(=Nc2ccc(F)c(Cl)c2)s1 | 114% | 2% | -3% | / | ?
Cc1ccc(C(=O)CSc2nnc(-c3ccco3)n2CC2CCCO2)cc1 (centres undefined) | ? | 20µM* | 0% | 1% | -7
C[N+]1(C)C2CC[C@H]1CC(OC(=O)C(CO)c1ccccc1)C2 (some centres undefined) | -16% | -8% | / | 0% | 23
CCCCn1c(CCc2ccccc2)nc2cc3[nH]c(=O)c(C(C)C)nc3cc21 | 2.6µM* | -24% | -10% | 3.7µM* | 0
Cc1nc(NS(=O)(=O)c2ccc(N)cc2)nc(C)c1Br | 4% | / | / | 4% | /
O=C1[C@@H]2[C@@H]3C[C@@H]([C@H]4ON=C(c5ccc(Cl)cc5)[C@@H]34)[C@@H]2C(=O)N1C1CCCCC1 | 10µM* | -2% | 1% | 25% | ?
O=C(Cc1cccc2ccccc12)NCC(=O)N1CCN(Cc2cccc(C(F)(F)F)c2)CC1 | -16% | 2% | / | -6% | -62*
CC1(C(=O)NCc2cccc3ccccc23)CCN1Cc1ccc2ccccc2c1 (centres undefined) | / | / | / | / | 3
Cc1ccc2c(c1)C(=O)C(=O)N2Cc1ccc(OCCC(C)C)cc1 | / | 0% | / | / | -95*
CCOC(=O)N1CCN(C(=O)Nc2cccc3ccccc23)CC1 | ? | 40% | -8% | 40% | -3
Cc1ccc(SC(CC(=O)c2ccc(C)cc2)C(=O)O)cc1 (centres undefined) | ? | 13µM* | 4% | / | 7
O=C1c2ccccc2C(c2nnnn2-c2ccc3ccccc3c2)N1C1CC1 (centres undefined) | / | / | / | / | 13
CCOC(=O)N1CCN(c2nc(N(c3ccccc3)c3ccccc3)nc(-n3ccnc3)n2)CC1 | ? | 13% | 1% | ? | ?
Cc1ccc(N=c2c([N+](=O)[O-])nn(-c3ccccc3)n2O)c(C)c1 | / | 32µM* | -27% | ? | 116
CCN(CC)CCNC(=O)c1ccccc1C(=O)c1ncc[nH]1 | 1.7µM* | 2% | -6% | -14% | -7
CN(C)S(=O)(=O)c1ccc(Cl)c(NC(=O)CSc2nc3ccccc3c(=O)n2CCCN2CCOCC2)c1 | 10µM* | -9% | -4% | ? | -31
O=C(NC(=S)N1CCN(c2nc(-c3ccccc3)cs2)CC1)c1cncc(Br)c1 | ? | -4%[57.1 µM] | 10% | ? | -21
Cc1ccc(NC(=O)C(C)Sc2nnc(C)n2CC2CCCO2)cc1 (centres undefined) | -14% | 7% | -13% | 2% | -71*
C=Cn1ccnc1P(=S)(c1ccn(C)c1)c1nccn1C=C | 7.4µM* | 2% | -9% | -1% | 9
CC(=O)O[C@H]1CC[C@]2(C)C3CC[C@]4(C)[C@@H]([C@H](C)/C=C/[C@H](C)C(C)C)CC[C@H]4[C@@]34C=C[C@]2(C1)N(C(=O)c1ccccc1)O4 (some centres undefined) | / | / | / | / | 7
SMILES | Pf growth 96h | Sm TGR block | Giardia FBPA inh | Pf growth 48h | HCMV antiviral
O=C(CSc1cccc(C(F)(F)F)c1)NCc1ccccc1 | 9% | 1% | -4% | 17% | -73*
CC(CCCN(C)C)C(Cc1ccccc1)c1ccccc1 (centres undefined) | / | / | / | / | -78*
COc1ccc(C(=O)NCS(=O)(=O)c2ccc(C)cc2)cc1 | 57% | 11µM* | 6% | -4% | -4
Cn1c(SCC(=O)c2ccc(-c3ccccc3)cc2)nnc1-c1ccco1 | -8% | 6.3µM* | -28% | -12% | -5
CC(C)NC[C@H](O)COc1cccc2[nH]ccc12 | 11% | 3% | 2% | 22% | -81*
Cc1cc(Cl)ccc1NC(=O)CCC(=O)O | 13% | 5% | 5% | 10% | -19
O=C1CC(N2CCC(c3nc4ccccc4[nH]3)CC2)C(=O)N1Cc1ccccc1 (centres undefined) | 11% | ? | 6% | -18% | -15
COc1ccc(-c2nnc(SCC(=O)NC(C)C)n2CC2CCCO2)cc1OC (centres undefined) | 3.3µM* | 0% | 2% | 10% | -12
CCOC(=O)C1(Cc2ccc(OC)cc2)CCN(C(=O)CCN2CCCC2=O)CC1 | 22% | 5% | 0% | ? | -76*
NC(=O)c1ccsc1NC(=O)CSc1nnc(NC2CC2)s1 | / | / | / | / | -28
CCOC(=O)c1c(C)[nH]c(C)c1S(=O)(=O)NCC(=O)Nc1ccccn1 | 18% | -19% | -3% | 16% | ?
COCCNC(=O)C1CCC(CNS(=O)(=O)c2ccc3c(c2)CC(C)N3C(=O)C2CC2)CC1 (centres undefined) | 12µM* | 4% | / | 13% | 3
CC(=O)N1c2ccc(S(=O)(=O)NCC3CCC(C(=O)Nc4ccc(C)cc4)CC3)cc2CC1C (centres undefined) | / | 10% | / | / | -23
Cc1cccc(-c2nc(CS(=O)CC(=O)NC3CCCC(C)C3C)c(C)o2)c1 (centres undefined) | 51% | 5µM* | -9% | 41% | -13
CCCCn1nnc(N(C(=O)c2cccs2)C(=O)c2cccs2)n1 | 11% | 4.5µM* | 1% | 47% | 1
CCOC(=O)c1c(NC(=O)c2nc(SC(C)C)ncc2Cl)sc2c1CCCC2 | / | -1% | / | / | 16
C=CCCC(=O)N1C[C@@H](CO)[C@@H](NC)C[C@H]1c1ccccc1Br | / | / | / | / | -7
CCC1CN(C(=O)N2CCC(C(=O)NCCc3ccccc3OC)CC2)c2ccccc2O1 (centres undefined) | ? | 1% | / | ? | +
C#CCOCCOCCOCCNc1nc(N2CCN(C(=O)[C@H]([C@@H](C)O)n3cc(CCCCN)nn3)CC2)nc(N2CCN(C(=O)[C@H](C)n3cc(CCCN=C(N)N)nn3)CC2)n1 | ? | -7% | 1% | 3% | /
CN(c1ccccc1)c1nc(N2CCCC2)nc(-n2ccnc2)n1 | ? | 3% | 11% | 5.2µM* | -20
C#CCOCCOCCOCCNc1nc(N2CCN(C(=O)Cn3cc(CCCN=C(N)N)nn3)CC2)nc(N2CCN(C(=O)[C@H](C(C)C)n3cc(CCO)nn3)CC2)n1 | ? | -22% | -6% | -8% | -3
CC(=O)Oc1c2occc2cc2ccc(=O)oc12 | -19% | ? | ? | -18% | -26
COc1cccc(C(=O)NCCS(=O)(=O)NCc2cccs2)c1 | ? | 0% | / | 14% | -26
CN(C)CCC=C1c2ccccc2C(C)(C)c2ccccc21 | 6.7µM* | / | / | ? | /

Bioassay records: PubChem, National Center for Advancing Translational Sciences (NCATS)
